# Only some compounds are listed: those with a hit (about 27% of all), similar ones and a draw of the others.
# CYP2C9 inhib: human CYP2C9 inhibition | P11712 | AID 777 | CYP2C9 Supersomes, luciferin-H conversion, luminescence | inhibition, % at 5 µM | actives 20% (n = 96,000);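 active = blocking of liver enzyme CYP2C9 beyond about 50% at 5 µM, limit read from the data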
# CYP2C19 inhib: inhibitors of human CYP2C19 | P33261 | CYP2C19 Supersomes, luciferin-H EGE luminescence, 30 min | inhibition, % at 5 µM | actives 21% (n = 96,000);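 active = CYP2C19 inhibition above a set limit at 5 µM in the primary screen, cut at about 50% in these data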;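 also: plate controls were negative control wells for no effect and 2.5 mM tranylcypromine positive control for full effect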
# Target sequence (P33261 whole entry, looked up): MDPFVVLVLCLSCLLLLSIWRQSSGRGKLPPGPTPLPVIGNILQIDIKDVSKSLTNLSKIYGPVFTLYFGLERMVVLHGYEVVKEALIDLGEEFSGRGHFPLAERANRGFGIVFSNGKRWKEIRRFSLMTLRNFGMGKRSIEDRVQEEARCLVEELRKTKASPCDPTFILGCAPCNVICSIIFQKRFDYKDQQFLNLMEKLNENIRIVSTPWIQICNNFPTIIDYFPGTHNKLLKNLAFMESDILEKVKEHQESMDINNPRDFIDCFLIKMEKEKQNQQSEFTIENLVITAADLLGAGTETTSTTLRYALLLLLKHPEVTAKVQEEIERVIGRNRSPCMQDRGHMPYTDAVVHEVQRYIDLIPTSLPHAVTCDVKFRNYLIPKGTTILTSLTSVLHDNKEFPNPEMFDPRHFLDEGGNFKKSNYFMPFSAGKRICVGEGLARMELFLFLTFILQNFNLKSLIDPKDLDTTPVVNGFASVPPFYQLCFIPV
# Cav32 inh: inhibitors of human Cav3.2 T-type calcium channel; actives 4% (n = 100,000); AID 449739; O95180; Cav3.2-expressing cells, Fluo-4 calcium fluorescence FDSS; active compounds read low; B-score at 10 µM;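 active = single-dose well whose peak fluorescence ratio is a statistical outlier from its plate by either plate-standardised score or position-corrected B-score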
# CYP2C9 act: activators of human CYP2C9; activation factor at 5 µM; actives 1.4% (n = 96,000); P11712; recombinant CYP2C9, luciferin-H conversion, luminescence; active compounds read high; factor 1 = untreated enzyme, 0 = blocked; AID 1024;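 active = activation factor of 2 or more for CYP2C9 at a 5 µM dose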;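 also: 0 = sulfaphenazole-blocked wells and 1 = vehicle-only wells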
# CYP2C19 activ: cytochrome P450 2C19 (human) activation. P33261. recombinant CYP2C19, luciferin-H EGE luminescence; active compounds read high; 0 = fully inhibited enzyme, 1 = untreated enzyme. activation factor at 5 µM. 96,000 tested, under 10 active. AID 1025;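 active = activation factor of at least 2 at 5 µM in the primary screen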;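 also: 0 = wells with 2.5 mM tranylcypromine and 1 = vehicle-only wells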
# The depositor's hits bear a star; nt = no result given.
SMILES,CYP2C9 inhib,CYP2C19 inhib,Cav32 inh,CYP2C9 act,CYP2C19 activ
CC(C(=O)NCCC1=CCCCC1)N1C(=O)c2ccccc2C1=O (stereo not given),23,23,0.95,0.8,0.8
NC(=O)c1c(NC(=O)C2CCCO2)sc2c1CCC2 (stereo not given),28,9,-0.15,0.7,0.9
N#CCc1c(C#N)c(N)nc(N2CCOCC2)c1C#N,nt,nt,0.034,nt,nt
O=C(CC1(O)C(=O)N(CCc2ccccc2)c2ccccc21)c1ccco1 (stereo not given),74*,71*,0.32,0.3,0.3
COc1ccccc1-c1nnc(NC(=O)OCC(C)C)s1,-144,19,0.37,2.4*,0.8
CCN(Cc1ccncc1)C(=O)c1cccs1,36,49,-0.2,0.6,0.5
Cc1cccc(NCCC(=O)c2ccc(Br)cc2)c1,23,32,-1.7,0.8,0.7
CC1(O)N(Cc2ccccc2)C(=O)OC12CCCCC2 (stereo not given),10,74*,-1.1,0.9,0.3
Cc1onc(-c2ccccc2Cl)c1C(N)=O,2,12,0.59,1,0.9
C=C(C)C(=O)Nc1cccc(C2=NOC3(C2)C[C@@H](C(N)=O)N(C(=O)CCCCC)C3)c1 (stereo not given in full),nt,nt,-0.64,nt,nt
Cc1ccc(NC(=O)c2ccccc2N(C)S(C)(=O)=O)cc1C,-5,50*,-0.21,1,0.5
O=C(CN1CCOc2ccccc21)NC1CCCCCCC1,nt,nt,-1.4,nt,nt
CCOc1cc(NC(=S)NCC2CCCO2)c(OCC)cc1NC(=O)c1cccc(C)c1 (stereo not given),15,nt,-0.42,0.9,nt
CCOc1cc(C(=O)N(C)c2ccccc2)cc(OCC)c1OCC,22,57*,0.67,0.8,0.4
COc1ccc(S(=O)(=O)N2CCCCC2C(=O)O)cc1OC (stereo not given),4,0,0.45,1,1
O=C1CCCc2ccccc2N1Cc1c(Cl)cccc1Cl,91*,96*,nt,0.1,0
O=C(CCNc1cc(Cl)cc(Cl)c1)c1ccco1,46,61*,-4.2,0.5,0.4
CCCn1nnc(NC(=O)COc2ccc(Cl)cc2)n1,10,30,-0.27,0.9,0.7
COc1ccc(Cl)cc1C(=O)CSc1nnnn1C1CCCC1,6,76*,-3.7,0.9,0.2
O=C(c1cccc(Br)c1)c1cn(-c2ccccc2)nc1C(=O)c1ccccc1,46,38,nt,0.5,0.6
Cc1cc(N2CCCCC2)n2nc(C)c(-c3ccccc3)c2n1,39,16,0.2,0.6,0.8
Cc1cc2ccccn2c1C(=O)c1ccc(Cl)cc1,3,16,-1.6,1,0.8
C/C=C1\C(OC2OC(CO)C(O)C(O)C2O)OC=C(C(=O)OC)C1CC(=O)OCC1C(C)C(OC(=O)CC2C(C(=O)OC)=COC(OC3OC(CO)C(O)C(O)C3O)/C2=C\C)CC1C(CO)CO (stereo not given),nt,nt,-0.54,nt,nt
COc1ccc(Cn2c(=O)sc3ccccc32)cc1,68*,50*,-1.5,0.3,0.5
CCOC(=O)c1sc(NC(=O)CSc2n[nH]c(-c3ccncc3)n2)c(C#N)c1C,51*,4,1.2,0.5,1
SMILES,CYP2C9 inhib,CYP2C19 inhib,Cav32 inh,CYP2C9 act,CYP2C19 activ
O=C(Nc1ccc2c(c1)OCO2)C1CC(c2ccc(F)cc2)=NO1 (stereo not given),21,53*,-0.27,0.8,0.5
CCCCCn1c2nc3ccccc3nc2c2c(=O)n(CC3CCCO3)c(C)nc21 (stereo not given),74*,13,nt,0.3,0.9
COc1ccccc1C(=O)Nc1cc2cc(Cl)ccc2oc1=O,-61,7,0.28,1.6,0.9
COc1ccc(-c2cc(C(F)(F)F)c3c(=O)n(-c4ccccc4)[nH]c3n2)cc1,63*,-5,-0.37,0.4,1
O=C(Nc1ccccc1)OCc1ccccn1,9,51*,1.4,0.9,0.5
O=C(CCNc1ccc(Cl)c(C(F)(F)F)c1)c1ccco1,46,76*,-5.1*,0.5,0.2
CCc1ccc(-c2nn(-c3ccccc3)cc2C2SCC(=O)N2Cc2ccco2)cc1 (stereo not given),67*,44,nt,0.3,0.6
CC(Sc1nc2ccccc2[nH]1)C(=O)Nc1ccc2c(c1)OCCO2 (stereo not given),64*,29,-3.1,0.4,0.7
O=C(CCO)c1ccc(O)cc1,nt,nt,0.68,nt,nt

# Assay outcomes (PubChem)
